Sampled rows, rich in hits. Any-hit rate of the full collection: about 1.2%.
RGS4-Gao reg = modulators of RGS4 binding to Galphao, primary screen, biochemical, multiplexed bead flow cytometry; Guanine nucleotide-binding protein G(o) subunit alpha (Homo sapiens), P09471; actives lie on both sides; binding response (% of control), % at 10 µM; 220,000 compounds, 0.33% hits; AID 1415, 2008; in the data active = binding response below about 49% or above about 150%; inactive = in between;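 also: fluorescent Galphao activated with aluminum fluoride binding bead-coupled RGS4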
Target sequence (P09471 whole entry, looked up): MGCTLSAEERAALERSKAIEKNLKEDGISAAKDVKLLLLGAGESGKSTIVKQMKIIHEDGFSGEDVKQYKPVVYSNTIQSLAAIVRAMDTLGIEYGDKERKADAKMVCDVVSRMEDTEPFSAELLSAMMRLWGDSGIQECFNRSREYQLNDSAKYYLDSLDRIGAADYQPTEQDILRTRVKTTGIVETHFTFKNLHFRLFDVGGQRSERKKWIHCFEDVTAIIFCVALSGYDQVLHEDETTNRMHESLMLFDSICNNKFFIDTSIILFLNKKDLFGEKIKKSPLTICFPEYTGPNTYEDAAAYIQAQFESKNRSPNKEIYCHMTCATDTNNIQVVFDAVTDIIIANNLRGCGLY
RGS7-Gao reg = RGS7-Galphao binding modulators, primary screen, biochemical, multiplexed bead flow cytometry. binding response (% of control), % at 10 µM. 220,000 compounds, 0.35% hits. actives lie on both sides. AID 1439, 2008; in the data active = binding response below about 49% or above about 150%; inconclusive = no clear call, values can overlap the other calls; inactive = in between;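 also: fluorescent Galphao held in activated GDP-AlF4 state binding bead-coupled RGS7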
Avidin bead fluor = green autofluorescence of compounds with avidin beads – biophysical, 488/530 nm, flow cytometry, artefact control, profiling panel. compound fluorescence 488/530 nm; stronger effect = higher value. fluorescence (KMESF) at 10 µM. 220,000 compounds, 0.38% hits; in the data active = fluorescence above about 47
GSH fluor = compound fluorescence on glutathione beads, profiling panel, artefact control, biophysical, 488/530 nm, flow cytometry; GSH beads flow cytometry, compound fluorescence 488/530 nm; stronger effect = higher value; fluorescence (KMESF) at 10 µM; 190,000 compounds, 0.25% hits; in the data active = fluorescence above about 89;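 also: glutathione beads carrying GST-tagged Bcl family fusion proteins plus one bare bead set; values are compound well signal with DMSO vehicle wells as background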
RGS16-Gao HTS = modulators of RGS16 binding to Galphao, primary screen, biochemical, human proteins, multiplexed bead flow cytometry; bead-based flow cytometry RGS16-Galphao binding, fluorescence; actives lie on both sides; AID 1441, 2008; 220,000 compounds, 0.38% hits; binding response (% of control), % at 10 µM;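 also: Galphao activated by GDP with aluminum fluoride before binding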
Target sequence (O15492 whole entry, looked up): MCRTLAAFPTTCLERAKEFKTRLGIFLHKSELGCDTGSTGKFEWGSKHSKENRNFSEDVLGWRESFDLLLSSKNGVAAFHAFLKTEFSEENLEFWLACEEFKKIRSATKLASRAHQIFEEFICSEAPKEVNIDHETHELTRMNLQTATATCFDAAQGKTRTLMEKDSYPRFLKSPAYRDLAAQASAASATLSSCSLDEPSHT
Target sequence (P09471 whole entry, looked up): as the sequence (P09471 whole entry, looked up) above
RGS8-Gao = RGS8-Galphao binding modulators, primary screen, biochemical, multiplexed bead flow cytometry; actives lie on both sides; response (percent of control binding), % at 10 µM; 220,000 compounds, 0.34% hits; AID 1423, 2008; in the data active = response below about 60% or above about 140%; inactive = in between;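 also: Galphao activated as the GDP aluminium fluoride complex binding bead-coupled RGS8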
RGS-Gao = modulators of RGS–Galpha-o binding, primary screen, biochemical, multiplexed beads, flow cytometry, RGS4/7/8/16/19; AID 1504, 2009; 1,600 compounds, 99% hits; shares compounds with RGS16-Gao HTS; RGS4–Galpha-o binding response, % at 10 µM; multiplexed bead flow cytometry;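 also: fluorescently labeled Galpha-o bound to GDP with aluminium fluoride binding biotinylated RGS beads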
Avidin counter = disruption of biotin probe capture by avidin, counter-screen for RGS protein interaction modulators, biochemical, flow cytometry, bead-based | shares compounds with RGS16-Gao HTS | streptavidin beads, fluorescein-biotin binding | inhibition, % at 10 µM | 1,700 tested, under 10 active | AID 1783, 2009;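 active = inhibition above 50%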;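 also: median green fluorescence of gated singlet beads compared with DMSO control wells; 0% = DMSO wells and 100% = complete loss of bead fluorescence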
RGS8-Gao single = RGS8-Galphao binding modulators, confirmation, biochemical, multiplexed bead flow cytometry, single concentration. AID 1836, 2009. binding response (% of control), % at 10 µM. 1,700 compounds, 3% hits. shares compounds with RGS16-Gao HTS. bead-based flow cytometry RGS8-Galphao binding, fluorescence; actives lie on both sides; in the data active = binding response below about 72% or above about 130%; inactive = in between;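 also: Galphao activated as GDP AlF4 complex before binding bead RGS8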
RGS7-Gao confirm = RGS7-Galphao binding modulators, confirmation, biochemical, multiplexed bead flow cytometry, single concentration; shares compounds with RGS16-Gao HTS; bead-based flow cytometry RGS7-Galphao binding; actives lie on both sides; response (percent of control binding), % at 10 µM; 1,700 compounds, 7.8% hits; in the data active = response below about 75% or above about 130%; inactive = in between;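 also: fluorescent Galphao activated with GDP and aluminum fluoride binding bead-coupled RGS7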
RGS16-Gao single = modulators of RGS16-Galphao protein binding, confirmation, biochemical, single concentration, multiplexed bead flow cytometry. shares compounds with RGS16-Gao HTS. bead-based flow cytometry; actives lie on both sides. response (% of control binding), % at 10 µM. 1,700 compounds, 4% hits; in the data active = response below about 74% or above about 130%; inactive = in between;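 also: Galphao activated as the GDP aluminium fluoride complex binding bead-coupled RGS16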
RGS4-Gao single = modulators of RGS4-Galphao protein binding, confirmation, biochemical, single concentration, multiplexed bead flow cytometry | AID 1840, 2009 | shares compounds with RGS16-Gao HTS | actives lie on both sides | 1,700 compounds, 4% hits | binding response (% of control), % at 10 µM; in the data active = binding response below about 74% or above about 130%; inactive = in between
RGS19-Gao conf = regulators of RGS19-Galphao binding, confirmation, biochemical, single point, multiplexed bead flow cytometry | shares compounds with RGS16-Gao HTS | bead-based flow cytometry RGS19-Galphao binding; actives lie on both sides | response (percent of control binding), % at 10 µM | 1,700 compounds, 5% hits; in the data active = response below about 50% or above about 160%; inactive = in between;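 also: 100% = no compound control and 0% = blank background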
* hit, by the source's call; ? = inconclusive; / = no result shown; [ ] = another dose, or the depositor's remark. Unless noted, no rule for the calls is given here.

SMILES | RGS4-Gao reg | RGS7-Gao reg | Avidin bead fluor | GSH fluor | RGS16-Gao HTS | RGS8-Gao | RGS-Gao | Avidin counter | RGS8-Gao single | RGS7-Gao confirm | RGS16-Gao single | RGS4-Gao single | RGS19-Gao conf
CC(CNC(=O)CCc1nnc(CCC2CCCCC2)o1)c1ccccc1 (stereo not drawn) | 102 | 104 | 9 | 9 | 103 | 103 | / | / | / | / | / | / | /
C=CCN(c1ccccc1OC)S(=O)(=O)c1cccc(C(=O)OCC(=O)c2c[nH]c3ccccc23)c1 | 100 | 99 | 11 | 9 | 100 | 101 | / | / | / | / | / | / | /
COc1ccc2nc(N/C(N)=N/C(=S)Nc3c(C)cccc3C)nc(C)c2c1 | 113 | 118 | 9 | 22 | 203*[activator] | 119 | 113* | 1 | 99 | 99 | 103 | 99 | 88
N#Cc1ccc(/C=N/N=C(N)N)cc1 | 220*[activator] | 179*[activator] | 112* | 35 | 244*[activator] | 115 | / | 2 | 103 | 101 | 96 | 101 | 63
COC(=O)CCSCC(=O)Nc1ccc(C)c(S(=O)(=O)N2CCCCC2)c1 | 99 | ? | 5 | / | 99 | 100 | / | / | / | / | / | / | /
CN(C)c1nc(N)c2ncc(=S)[nH]c2n1 | 99 | ? | 9 | 14 | 99 | 97 | / | / | / | / | / | / | /
CSc1nc2c(c(=O)[nH]1)C(c1cccc(Br)c1)CC(=O)N2 (stereo not drawn) | 100 | 96 | 25 | 15 | 102 | 99 | / | / | / | / | / | / | /
CCOC1CC(C)(C)NC(=S)N1 (stereo not drawn) | 107 | 103 | 3 | 7 | 108 | 100 | / | / | / | / | / | / | /
Fc1cccc(Cl)c1/C=N/n1c(-c2cccnc2)n[nH]c1=S | 88 | 88 | 6 | 10 | 1 | 59* | 88* | -3 | 93 | 113 | 87 | 95 | 87
O=C(CN1CCOCC1)Nc1ccccc1-c1ccccc1 | 88 | 87 | 5 | 20 | 86 | 91 | / | / | / | / | / | / | /
COCCCn1c(-c2ccc(Cl)cc2)n[nH]c1=S | / | / | / | 33 | / | / | / | 2 | 99 | 109 | 96 | 101 | 99
Cc1cc(-c2nc(C)c(C(=O)NN)s2)no1 | 101 | ? | 8 | / | 101 | 99 | / | / | / | / | / | / | /
N#C/C(=C\c1ccc(OCc2cccc(C(=O)O)c2)cc1)C(=O)NCc1ccco1 | 103 | ? | 7 | / | 103 | 102 | / | / | / | / | / | / | /
Cc1ccc(-n2c(SCC(=O)Nc3cccc(S(N)(=O)=O)c3)nc3ccccc32)cc1 | 100 | 101 | 8 | 4 | 94 | 99 | / | / | / | / | / | / | /
COc1ccc(NC(=O)c2ccc(COc3ccccc3Br)o2)cc1OC | 96 | 94 | 33 | 14 | 100 | 99 | / | / | / | / | / | / | /
CCCCc1cc(=O)oc2cc(C)c(CN3CCCC3)c(O)c12 | 139 | 160*[activator] | 15 | 29 | 175*[activator] | 129 | 139* | 1 | 93 | 90 | 92 | 92 | 61
O=C(O)COc1ccc(Br)cc1CP(=O)(c1ccccc1)c1ccccc1 | 97 | ? | 9 | / | 98 | 98 | / | / | / | / | / | / | /
O=C(/C(C=Nc1cccc(C(F)(F)F)c1)=C(/O)c1ccco1)C(F)(F)F | 87 | 81 | 6 | 6 | 2.5* | 64 | 87* | 2 | 105 | 112 | 111 | 109 | 108
CCOc1ccc(N2CCc3c(C)nc(SC)nc32)cc1 | 102 | 99 | 8 | 13 | 100 | 103 | / | / | / | / | / | / | /
COc1cccc(C2C(C(=O)c3cc4cccc(OC)c4o3)=C(O)C(=O)N2c2cc(C)on2)c1OC (stereo not drawn) | -0.4* | 11* | -1 | 27 | 1.2* | 34* | / | 0 | 102 | 106 | 104 | 106 | 100
CCCCn1nnc(NC(=O)c2cc3ccccc3o2)n1 | 134 | 127 | 4 | 33 | 426 | 148*[activator] | 134* | 1 | 110 | 119 | 111 | 115 | 106
C=CCNS(=O)(=O)c1cccc(C(C)=O)c1 | 103 | 103 | 16 | 11 | 106 | 103 | / | / | / | / | / | / | /
COC(=O)Cc1c(C)nc2nc(NCc3ccc(Cl)cc3)[nH]n2c1=O | 155*[activator] | 151*[activator] | 86* | 15 | 178*[activator] | 118 | / | 2 | 100 | 100 | 102 | 100 | 89
O=C(CNCc1ccccn1)N1CCc2ccccc2C1 | 101 | ? | / | / | 101 | 104 | / | / | / | / | / | / | /
Cc1ccc2nc(C)c3c(c2c1)SCC3 | 207*[activator] | ? | 102* | / | 193*[activator] | 103 | / | 0 | 101 | 100 | 102 | 101 | 107
